# From the supplement of paper PMC6411743
# ± gives the standard deviation of the averaged measurements. Targets with the largest changes are over-represented here; the source holds about 6,200 in all.
# Assays:
# Test in all cases: NP40-soluble protein abundance relative to vehicle (solubility fold change) (ratio); higher = more soluble protein in presence of AMP-PNP
# GALNS = molecular target: T1, GALNS (UniProt P34059)
# T1 sequence (whole entry): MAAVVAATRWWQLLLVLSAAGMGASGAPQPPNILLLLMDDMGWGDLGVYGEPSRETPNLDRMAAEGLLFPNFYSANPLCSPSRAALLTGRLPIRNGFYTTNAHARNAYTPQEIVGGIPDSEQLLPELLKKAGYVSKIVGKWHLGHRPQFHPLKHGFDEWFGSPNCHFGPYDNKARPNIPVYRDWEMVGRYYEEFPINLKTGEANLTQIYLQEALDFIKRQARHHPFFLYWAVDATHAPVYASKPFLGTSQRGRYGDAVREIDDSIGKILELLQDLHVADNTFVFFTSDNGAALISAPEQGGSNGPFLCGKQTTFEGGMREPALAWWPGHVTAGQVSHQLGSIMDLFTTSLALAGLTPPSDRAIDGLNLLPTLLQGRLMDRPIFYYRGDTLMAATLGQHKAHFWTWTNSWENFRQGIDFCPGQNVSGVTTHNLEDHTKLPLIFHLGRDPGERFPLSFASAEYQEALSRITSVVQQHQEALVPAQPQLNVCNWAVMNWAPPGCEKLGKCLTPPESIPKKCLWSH
# How it was run: (§1)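 Each value is a fold change relative to the detergent-processed vehicle, calculated per replicate from vsn-normalised intensities. Jurkat crude lysate received eight concentrations (0.1 to 10 mM) for 10 min at room temperature and 3 min at 37 °C, then was solubilised in 0.8% NP40 with benzonase (60 min, 4 °C). The ultracentrifuged supernatant was TMT-labelled and run by LC-MS/MS in three independent experiments.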
# MFN2 = molecular target: T2, MFN2 (UniProt O95140)
# T2 sequence (whole entry): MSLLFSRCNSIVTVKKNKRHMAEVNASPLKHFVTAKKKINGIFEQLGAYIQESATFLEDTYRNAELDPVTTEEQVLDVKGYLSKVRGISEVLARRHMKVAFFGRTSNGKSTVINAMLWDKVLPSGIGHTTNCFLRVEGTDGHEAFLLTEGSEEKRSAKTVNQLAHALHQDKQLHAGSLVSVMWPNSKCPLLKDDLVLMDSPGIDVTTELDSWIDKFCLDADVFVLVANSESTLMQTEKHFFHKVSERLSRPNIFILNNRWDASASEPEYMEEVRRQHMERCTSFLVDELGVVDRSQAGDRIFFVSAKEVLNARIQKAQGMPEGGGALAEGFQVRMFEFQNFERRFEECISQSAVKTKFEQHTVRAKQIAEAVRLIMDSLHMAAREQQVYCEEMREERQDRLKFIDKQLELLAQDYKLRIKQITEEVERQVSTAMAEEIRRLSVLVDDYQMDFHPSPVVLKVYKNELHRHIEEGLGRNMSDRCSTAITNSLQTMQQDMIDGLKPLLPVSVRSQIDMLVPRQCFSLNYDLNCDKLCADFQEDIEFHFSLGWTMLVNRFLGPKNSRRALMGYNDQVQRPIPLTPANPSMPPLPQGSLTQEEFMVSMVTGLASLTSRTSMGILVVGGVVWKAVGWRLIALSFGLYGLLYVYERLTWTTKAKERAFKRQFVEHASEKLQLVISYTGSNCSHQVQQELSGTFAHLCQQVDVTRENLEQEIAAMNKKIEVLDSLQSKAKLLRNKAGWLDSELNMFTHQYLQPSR
# How it was run: as §1
# PPM1F = molecular target: T3, PPM1F (UniProt P49593)
# T3 sequence (whole entry): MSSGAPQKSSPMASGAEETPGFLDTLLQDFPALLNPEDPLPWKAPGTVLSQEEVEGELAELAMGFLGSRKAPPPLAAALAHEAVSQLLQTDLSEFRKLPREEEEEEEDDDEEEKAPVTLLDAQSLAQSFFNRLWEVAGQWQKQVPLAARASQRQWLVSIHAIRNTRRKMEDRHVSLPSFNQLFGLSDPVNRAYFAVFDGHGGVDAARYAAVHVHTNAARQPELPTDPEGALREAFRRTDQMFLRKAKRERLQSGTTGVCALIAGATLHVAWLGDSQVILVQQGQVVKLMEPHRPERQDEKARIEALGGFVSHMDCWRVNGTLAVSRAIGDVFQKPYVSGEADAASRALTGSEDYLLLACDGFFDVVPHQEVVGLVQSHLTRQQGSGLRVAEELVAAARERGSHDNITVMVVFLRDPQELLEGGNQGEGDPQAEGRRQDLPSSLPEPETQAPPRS
# How it was run: as §1
smiles,measurement,setting,value
Nc1ncnc2c1ncn2[C@@H]1O[C@H](COP(=O)(O)OP(=O)(O)NP(=O)(O)O)[C@@H](O)[C@H]1O [adenylyl imidodiphosphate],NP40-soluble protein abundance,GALNS; concentration: 1mM,0.986 ± 0.018
same,NP40-soluble protein abundance,GALNS; concentration: 2mM,0.972 ± 0.011
same,NP40-soluble protein abundance,GALNS; concentration: 4mM,0.957 ± 0.04
same,NP40-soluble protein abundance,GALNS; concentration: 6mM,0.963 ± 0.019
same,NP40-soluble protein abundance,GALNS; concentration: 8mM,0.933 ± 0.034
same,NP40-soluble protein abundance,GALNS; concentration: 10mM,0.975 ± 0.027
same,NP40-soluble protein abundance,MFN2; concentration: 1mM,1.01 ± 0.064
same,NP40-soluble protein abundance,MFN2; concentration: 2mM,0.956 ± 0.032
same,NP40-soluble protein abundance,MFN2; concentration: 4mM,1.01 ± 0.074
same,NP40-soluble protein abundance,MFN2; concentration: 6mM,0.965 ± 0.037
same,NP40-soluble protein abundance,MFN2; concentration: 8mM,0.986 ± 0.049
same,NP40-soluble protein abundance,MFN2; concentration: 10mM,0.989 ± 0.024
same,NP40-soluble protein abundance,PPM1F; concentration: 1mM,1.028 ± 0.0057
same,NP40-soluble protein abundance,PPM1F; concentration: 2mM,1.019 ± 0.0062
same,NP40-soluble protein abundance,PPM1F; concentration: 4mM,1.03 ± 0.011
same,NP40-soluble protein abundance,PPM1F; concentration: 6mM,1.014 ± 0.0081
same,NP40-soluble protein abundance,PPM1F; concentration: 8mM,1.02 ± 0.013
same,NP40-soluble protein abundance,PPM1F; concentration: 10mM,1.04 ± 0.018
